Experimental data reported in PubChem BioAssay (NCI).
Compounds without any hit were thinned out: in the full panel of roughly 83,000, 20% have a hit.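 Testing used 96-well plates and a 48-hour single-concentration exposure. Example: -40 means 40% of the starting cells died.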 A number with no mark means an inactive call. Calls of active or inactive are those of the source. Rule for the calls: active = growth percent below 10; inactive = the rest.

Experiments:
Assay in all cases: NCI-60 one-dose screen, 48 h (100 = growth as untreated, 0 = no growth, -100 = all killed)
Details in all cases: 10 µM unless noted
NCI-H23 lung = tested on: NCI-H23 lung
NCI-H226 lung = tested on: NCI-H226 lung
NCI-H322M lung = tested on: NCI-H322M lung
HOP-62 NSCLC = tested on: HOP-62 NSCLC
HOP-92 NSCLC = tested on: HOP-92 NSCLC
NCI-H522 lung = tested on: NCI-H522 lung
A549/ATCC NSCLC = tested on: A549/ATCC NSCLC
COLO 205 colon = tested on: COLO 205 colon
DU-145 prostate = tested on: DU-145 prostate
K-562 leukemia = tested on: K-562 leukemia
MALME-3M melanoma = tested on: MALME-3M melanoma
MDA-MB-231 breast = tested on: MDA-MB-231 breast
RXF 393 renal = tested on: RXF 393 renal
SF-268 CNS = tested on: SF-268 CNS
SF-295 CNS = tested on: SF-295 CNS
SF-539 CNS = tested on: SF-539 CNS
UACC-257 melanoma = tested on: UACC-257 melanoma
M14 melanoma = tested on: M14 melanoma
786-0 renal = tested on: 786-0 renal
NCI-H460 lung = tested on: NCI-H460 lung

| Compound | growth (NCI-H23 lung) [%] | growth (NCI-H226 lung) | growth (NCI-H322M lung) [%] | growth (HOP-62 NSCLC) | growth (HOP-92 NSCLC) | growth (NCI-H522 lung) | growth (A549/ATCC NSCLC) [%] | growth (COLO 205 colon) | growth (DU-145 prostate) | growth (K-562 leukemia) | growth (MALME-3M melanoma) | growth (MDA-MB-231 breast) | growth (RXF 393 renal) | growth (SF-268 CNS) | growth (SF-295 CNS) | growth (SF-539 CNS) | growth (UACC-257 melanoma) | growth (M14 melanoma) | growth (786-0 renal) | growth (NCI-H460 lung) [%] |
| --- | --- | --- | --- | --- | --- | --- | --- | --- | --- | --- | --- | --- | --- | --- | --- | --- | --- | --- | --- | --- |
| CC(=O)Oc1csc(N(C(C)=O)c2cc(C(=O)O)cc(C(=O)O)c2)n1 | 93.1 | 101% | 99.8 | 99% | 47.3% | 93.1% | 97.1 | 99.7% | 97.4% | 102% | 87.9% | 89.2% | 95.8% | 92.9% | 96.4% | 89.6% | 92.8% | 84.5% |  |  |
| O=S(=O)(CC(O)(c1ccccc1)c1ccccc1)CC(O)(c1ccccc1)c1ccccc1 | 88.3 | 84.1% | 59.3 | 68.8% | 86.7% | 108% | 94.1 | 90.2% | 74.6% | 75.8% | 61.8% | 71.2% | 93.4% | 85.3% | 74.8% | 2.42% (active) | 102% | 95.2% | 90.2% |  |
| CCN(CC)CCC(CNc1ccnc2cc(Cl)ccc12)c1ccc(Cl)cc1 (stereo not given) | 48.6 | 14.4% | 34.6 | 6.58% (active) | -39.9% (active) | -59.1% (active) | 12.3 | -97.7% (active) | 67.7% | -53.9% (active) | -83.1% (active) | -32.1% (active) | -90.4% (active) | -8.09% (active) | -75.4% (active) | -78.2% (active) | -79.4% (active) | -80.2% (active) | -59.1% (active) |  |
| CN1CCN(Cc2ccc(NC(=O)c3cncc(C#Cc4cnc(N)c5ccncc45)c3)cc2C(F)(F)F)CC1 | 15.4 | -12.8% (active) | 20.4 | 9.44% (active) | -22.5% (active) | 24.4% | 26.4 | -16.1% (active) | 22.2% | -16.8% (active) | -44.5% (active) | -33.7% (active) | -30.1% (active) | 24.5% | 20.8% | -20.6% (active) | 23.8% | 2.43% (active) | 35.3% |  |
| COc1cc(C2C3=C(COC3=O)Nc3cc4c(cc32)CCC4)cc2c1OCO2 (stereo not given) | 19.6 | 31.9% | 50.7 | 35.5% | 41.1% | -3.96% (active) | 18.7 | -63.1% (active) | -0.3% (active) | 14.1% | 60% | 20.8% | 30.4% | 27.9% | 6.57% (active) | 10.2% | 73.1% | 12% | 18.1% |  |
| Cc1cc(N)n(S(=O)(=O)c2oc(-c3ccccc3)nc2C#N)n1 |  | 89.6% | 98.4 | 95% | 91.5% | 24.4% | 95.3 | -34% (active) | 103% | 7.1% (active) | -49% (active) | 94.1% | 92.3% | 103% | 101% | 108% | 101% |  | 90.1% | 106 |
| COc1ccc(Nc2ncccc2C(=O)NCc2cn(Cc3cccc(Oc4ccccc4)c3)nn2)cc1 | 54.6 | 71.7% | 46.1 | 51.2% | 68.5% | 26.1% | 49.2 | 43.9% | 46.1% | 33.6% | 41.4% | 52% | 46% | 50% | 33.7% | 33.6% | 88.8% | 38.7% | 51.3% |  |
| COc1ccc(S(=O)(=O)n2ccc(-c3ccc4c(c3)CCC(C)(C)O4)n2)cc1OC | 56.1 | 59% | 89.5 | 112% | 58.3% | 65.8% | 67.1 |  | 82.6% | 53% | 114% | 82.5% | 75.1% | 85.3% | 63% | 97.1% | 57.1% | 81.9% | 79.4% |  |
| COc1cc(/C=C/C(=O)/C=C/c2cc(OC)c3c(c2)OCO3)cc2c1OCO2 | 80.5 | 78.8% | 108 | 106% |  | 101% | 93.5 | 96.5% | 107% | 50.9% | 98.2% | 80.2% | 72.4% | 88.7% | 94.5% | 100% | 103% |  | 100% |  |
| Cc1cc(N/N=C/c2nc(-c3ccc(Br)cc3)oc2C)c2cc(Br)ccc2n1 | 103 | 113% | 82.8 | 105% | 78.8% | 48% | 32.8 | 99.7% | 34.6% | -29.2% (active) | 17.4% | 55.9% | 92.8% | 75.1% | 96.7% | 89% | 95.8% | 57.5% | 29.2% |  |
| O=C(/C=C/c1c[nH]c2ccccc12)c1ccc(O)c(CN2CCN(c3ccc(F)cc3)CC2)c1 | 99.8 | 100% | 103 | 95.9% | 95.5% | 102% | 99.5 | 109% | 107% | 103% | 101% | 98.7% | 108% | 94% |  | 98.3% | 115% | 99.4% | 103% |  |
| COc1ccc2[nH]c(=O)c(/C=N/Nc3nc(-c4ccccc4)cs3)c(O)c2c1 | 89.7 | 66.6% | 18.2 | 43% | 94.7% | 80.1% | 57.3 |  | 63.7% | 71.3% | 84.5% | 57.5% | 97.1% | 56.4% | 69.3% | 84.1% | 98.8% | 75.2% |  |  |
| CC(C)(C)n1cc(-c2ccnc(NCCCNS(=O)(=O)c3cccc(F)c3)c2)c(-c2cccc(O)c2)n1 | 66.5 | 60.9% | 58.6 | 73.8% | 79.5% | 47.6% | 42.5 | 8.99% (active) | 66% | 2.9% (active) | 50.3% | 37.3% | 46.5% | 54% | 31.6% | 39.3% | 52.9% | 34.9% | 29.5% |  |
| C=C1C(=O)O[C@H]2[C@H]1CC/C(Cn1cc(CNC(=O)/C=C/c3c[nH]c4ccccc34)nn1)=C\CC[C@@]1(C)O[C@@H]21 | 100 | 92.5% | 101 | 104% | 82.9% | 16.4% | 91.6 | 67.9% | 103% | 23.6% | 98% | 99.7% | 84% | 93.5% | 93.3% | 80.4% | 74.9% | 84.3% | 102% |  |
| CCCCCCCC/C=C/CCCCCCCC1=NC(C)(C)CN1C(C)(C)CO | 44.7 | 86.2% | 58.5 | 30.6% |  | 13% | 30.8 | -86.3% (active) |  | -58.6% (active) | -12.9% (active) | 17.5% | 13.1% | 53.6% | 86.9% | 77.1% | -28.5% (active) | -84.7% (active) | 60.3% |  |
